Bioassay records as filed in PubChem.
AmpC no deterg: blocks E. coli AmpC beta-lactamase in detergent-free assay | P00811 | AmpC nitrocefin hydrolysis, absorbance 480 nm, 0.0001% Triton | Potency, µM (series often up to 57.1 µM), most hits filed as inhibitors | actives 0.52% (n = 330,000) | AID 485341; also: nearly all actives have a fitted effect of over 20% in size
Target sequence (P00811 whole entry, looked up): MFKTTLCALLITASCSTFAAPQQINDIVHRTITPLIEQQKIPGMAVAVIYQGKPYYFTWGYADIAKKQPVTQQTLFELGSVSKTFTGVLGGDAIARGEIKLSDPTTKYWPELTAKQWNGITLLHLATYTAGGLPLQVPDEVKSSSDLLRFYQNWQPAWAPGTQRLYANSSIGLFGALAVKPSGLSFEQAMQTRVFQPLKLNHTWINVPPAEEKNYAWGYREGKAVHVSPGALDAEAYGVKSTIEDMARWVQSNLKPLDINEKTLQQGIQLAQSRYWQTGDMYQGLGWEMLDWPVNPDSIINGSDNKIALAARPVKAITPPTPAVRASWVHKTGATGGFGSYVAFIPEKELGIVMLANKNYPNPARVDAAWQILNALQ
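AmpC (5.3 nM in the dispensed reagent) in 20 mM phosphate pH 7.0 with 0.01% (detergent screen) or 0.0001% Triton X-100 was preincubated with compounds for 15 min at room temperature. Nitrocefin was then added from an 800 uM solution, and hydrolysis was followed at 480 nm.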
TbPYK inhibitor: inhibitors of Trypanosoma brucei pyruvate kinase; TbPYK enzyme, Kinase-Glo Plus ATP luminescence, 45 min; Potency, µM (top dose mostly 76.8 µM), most hits filed as inhibitors; actives 0.12% (n = 410,000); Q57TT1; also: nearly all actives have a fitted effect of over 50% in size
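Enzyme and substrate buffer are dispensed first and compound is pin-transferred. ADP at 130 uM final then starts the reaction, which runs 45 min at room temperature. Detection reagent is added for 10 min before luminescence is imaged.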
RE007 growth inh: less growth of the S. pombe RE007 Vpr strain; S. pombe RE007 Vpr strain, BacTiter-Glo ATP luminescence, 24 h; Potency, µM (top dose mostly 92.2 µM), actives largely listed as inhibitors; actives 0.21% (n = 360,000); active = well fitted falling curve with a large enough effect; inconclusive = small, poorly fitted or top-dose-only effect; inactive = no such curve, though single readings can be large or run the other way; also: nearly all actives have a fitted effect of over 50% in size
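Fission yeast strain RE007, carrying one chromosomally integrated HIV-1 vpr copy, was seeded at OD 0.01 in PMG+AL medium with 23 nL pinned compound. After 24 h at 30 °C and 99% humidity, viability was read by BacTiter-Glo luminescence.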
LmPK inhibitor: LmPK (Leishmania mexicana) enzyme inhibition; Q27686; purified LmPK, Kinase-Glo ATP luminescence, 1 h; Potency, µM (titrated, usually from 57.5 µM), hits mostly inhibitors; actives 0.37% (n = 290,000); AID 1721
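qHTS format; LmPK 0.1 nM; substrates PEP 0.5 mM and ADP 0.1 mM. One-hour room-temperature incubation, then coupled luciferase luminescence; 0.5 nM enzyme wells mark activation.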
Giardia FBPA inh: inhibitors of Giardia lamblia fructose-1,6-bisphosphate aldolase. A8B2U2. purified Giardia FBPA. Potency, µM (top dose mostly 59.6 µM), hits mostly inhibitors. actives 0.71% (n = 290,000). AID 2451; also: nearly all actives have a fitted effect of over 55% in size
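Giardia FBPA (40 nM reagent) was preincubated 10 min at RT with compound (up to 57.5 uM final), then substrate plus GAPDH/TPI/NAD/arsenate coupling system with diaphorase/resazurin was added; resorufin fluorescence (525/598 nm) was read after 20 min.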
AmpC detergent: inhibitors of E. coli AmpC beta-lactamase with detergent. P00811. Potency, µM (top dose mostly 114 µM), hits mostly inhibitors. AmpC hydrolysis of nitrocefin, absorbance 480 nm, 0.01% Triton. AID 485294. actives 0.041% (n = 370,000); also: nearly all actives have a fitted effect of over 25% in size
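AmpC (5.3 nM in the dispensed reagent) in 20 mM phosphate pH 7.0 with 0.01% (detergent screen) or 0.0001% Triton X-100 was preincubated with compounds for 15 min at room temperature. Nitrocefin was then added from an 800 uM solution, and hydrolysis was followed at 480 nm.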
LmPK inh confirm: Confirms inhibition of Leishmania mexicana pyruvate kinase | shares compounds with LmPK inhibitor | actives 40% (n = 150) | purified LmPK, Kinase-Glo ATP luminescence, 1 h | Potency, µM (series often up to 57.5 µM), hits mostly inhibitors;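 active = compounds giving a full or partial concentration-response curve, as inhibitors or activators; inconclusive = weak, top-dose-only or unclear curve responses; inactive = no response at any tested dose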
Hits are given with their value; 0 = inactive; ? = inconclusive; - = no result shown; [ ] = remark or other dose. Hits are enriched below; roughly 1.4% of the tested compounds scored in any of these assays. Unless noted, calls follow the shape of the dose curve; as a rule, active = well fitted curve in the direction sought with a large enough effect; inconclusive = small, poorly fitted or top-dose-only effect, or another doubt; inactive = no such curve, though single readings can be large; an effect the other way counts as inactive or inconclusive.

SMILES	AmpC no deterg	TbPYK inhibitor	RE007 growth inh	LmPK inhibitor	Giardia FBPA inh	AmpC detergent	LmPK inh confirm
COc1ccc(Cl)cc1NC(=O)CSc1nc(-c2ccccc2)c2ccccc2n1	-	0	-	-	-	0	-
CC(=O)c1cc(C#N)c(Oc2ccc(F)cc2)nc1C	0	0	0	0	0	0	0
Cc1cc(O)c(-c2cc(O)c(C)cc2O)cc1O	0	?	0	0.71µM	16µM	?	?
COc1cccc(-c2nc3ccccc3s2)c1	0	0	?	10µM	0	0	?
CCn1c(-c2ccccc2Cl)nn(CC(=O)Nc2ccc(OC)cc2)c1=S	0	0	0	0	0	0	0
Cc1csc2nc(-c3cccc(NC(=O)C(C)C)c3)cn12	-	0	-	-	-	0	-
Cc1ccc(-c2nnc(N(C)C(=O)c3cccnc3)s2)cc1	0	0	0	0	-	0	0
CC(C)C(NC(=O)c1ccc2c(c1)OCO2)C(=O)N/N=C\c1ccco1 (stereo not drawn)	0	0	0	0	0	0	0
COCCCNC(=O)C1CCN(C(=O)c2ccc(-n3ccc4ccccc43)s2)CC1	-	0	-	-	-	0	-
COc1ccc2c(Sc3ccccc3)c(C(=O)NCCCN3CCCCC3)[nH]c2c1	-	0	-	-	-	0	-
COC(=O)C1=C(C)NC2=C(C(=O)C(C(=O)OC)C(c3ccc(OC)cc3)C2)C1c1ccccn1 (stereo not drawn)	0	0	0	0	0	0	0
Fc1ccc(NC(=S)Nc2cccc3ccccc23)cc1	0	0	0	0	?	?	-
Cc1cccc(N2CCN(c3nc4ccc(C(=O)c5ccccc5)cc4n4cnnc34)CC2C)c1 (stereo not drawn)	-	0[15.4 µM]	-	-	-	0	-
O=C1c2ccccc2C(=O)C1c1ccnc2ccccc12	0	0	0	7.1µM	0	?	?
Cc1nn(-c2ccccc2)c2c1N(CCCC(=O)NC(C)c1ccccc1)C(=O)CS2 (stereo not drawn)	-	0	-	-	-	0	-
Nc1ncnc2c1ncn2C1OC(COP(=O)(O)O)C(O)C1O (stereo not drawn)	0	0	?	16µM	0	?	5.8µM
CC1Oc2ccccc2N(CC(=O)NCCCN2CCOCC2)C1=O (stereo not drawn)	0	0	0	0	-	0	-
CCOC(=O)c1nnn(-c2nonc2N)c1-c1ccc(C)cc1	0	0	0	0	0	?	0
CCc1n[nH]c(=S)n1/N=C/c1ccc2c(c1)OCO2	0	?	0	0	0	0	0
Cc1cccc(C(=O)NC2CCN(C(=S)NCc3ccco3)CC2)c1	0	0	0	0	0	0	0
COc1cc(Nc2ncc3c(n2)CCN(Cc2cc(F)cc(F)c2)C3)cc(OC)c1	-	0	-	-	-	0	-
COC(=O)CSC1=NS(=O)(=O)c2ccccc21	0	22µM	0	5µM	0	0	?
Cc1ccc(Oc2ccccc2/C=C2\SC(=O)N(C)C2=O)cc1	0	0	0	0	0	0	0
Cc1ccc(-c2cc3c(nn2)-c2ccccc2C3=O)cc1	0	?	0	7.1µM	0	0	10µM
COc1ccc(C(=O)NC(=S)Nc2ccc(S(N)(=O)=O)cc2)cc1	0	0	0	0	?	0	-
SMILES	AmpC no deterg	TbPYK inhibitor	RE007 growth inh	LmPK inhibitor	Giardia FBPA inh	AmpC detergent	LmPK inh confirm
Cc1ccccc1N1C(=O)CC(N2CCC(C(N)=O)CC2)C1=O (stereo not drawn)	0	0	0	0	0	?	-
COc1cc(OC)c(OC)cc1CNc1sc2c(c1C(=O)Nc1ccccc1OC)CCC2	-	0	-	-	-	0	-
CC(C)C[C@H](NC(=O)OC(C)(C)C)c1nnc(SCc2ccccc2)o1	0	0	0	0	0	0	-
Cc1ccc(-c2n[nH]c(=S)n2/N=C/c2cccs2)cc1	0	?	-	0	0	0	-
Nc1ncnc2c1ncn2[C@@H]1O[C@H](COP(=O)(O)O)[C@@H](O)[C@H]1O	0	?	?	10µM	0	0	6.5µM
c1ccc(C2=NNC(=NC3CC3)SC2)cc1	0	?	?	4.5µM	0	0	15µM
Cc1occc1C(=O)O/N=C(\N)c1ccccc1	0	?	?	3.5µM	0	0	10µM
Cc1ccc2c(c1)CC1(CN2C)C(=O)NC(=O)N(c2cc(C)ccc2C)C1=O (stereo not drawn)	0	0	0	0	0	0	-
c1ccc2nc(-c3nc4ccccc4[nH]3)ccc2c1	0	?	?	4.5µM	0	0	9.2µM
Cc1[nH]n(-c2ccccc2)c(=O)c1C(c1cccc([N+](=O)[O-])c1)c1c(C)[nH]n(-c2ccccc2)c1=O	0	0	0	0	0	0	-
